The values below come from PubChem BioAssay AID1209 (Sanford-Burnham Center for Chemical Genomics, 2008).

For orientation: inhibition means the drop in the measured response relative to a control, in per cent.

In all, about 190,000 compounds went through this assay and about 810 (0.43%) were called active. The entries come from a sample that favours actives as a whole. Values without a mark were called inactive. No stated cut-off is given here; in the data, active means inhibition above about 50%; inactive means the rest.

The test deals with Mannose-6-phosphate isomerase (Homo sapiens) (UniProt P34949). The test is described as follows: MPI enzyme activity inhibition – biochemical, fluorescence intensity, coupled assay, primary screen (AID 1209).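 Further: plate controls were DMSO vehicle for no effect and wells lacking substrate for full effect.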 The settings on record: purified PMI enzyme, at 20 µM, stronger effect = higher value.
Mannose-6-phosphate isomerase (Homo sapiens), sequence (P34949 whole entry, looked up): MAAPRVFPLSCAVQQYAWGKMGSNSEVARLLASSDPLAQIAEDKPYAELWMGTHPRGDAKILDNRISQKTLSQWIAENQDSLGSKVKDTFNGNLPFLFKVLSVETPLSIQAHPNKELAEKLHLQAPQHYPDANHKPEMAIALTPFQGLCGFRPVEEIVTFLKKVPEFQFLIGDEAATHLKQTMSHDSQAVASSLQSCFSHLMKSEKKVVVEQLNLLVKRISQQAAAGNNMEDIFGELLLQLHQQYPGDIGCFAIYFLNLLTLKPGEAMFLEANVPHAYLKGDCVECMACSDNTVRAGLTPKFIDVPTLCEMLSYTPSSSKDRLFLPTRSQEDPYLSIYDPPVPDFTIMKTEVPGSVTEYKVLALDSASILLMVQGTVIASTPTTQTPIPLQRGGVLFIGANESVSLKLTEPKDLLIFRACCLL
In the case of `CCS(=O)(=O)c1ccc2oc(Nc3ccc(C(C)(C)C)cc3)nc2c1`, the inhibition was 15.9%.

For the compound `CNCc1ccccc1Sc1cccc(O)c1`, the inhibition is -7%.

Regarding `Cc1sc(NC(=O)C2CCCCC2C(=O)O)c(C(N)=O)c1C` (stereo unspecified), the inhibition is -5.3%.

With `CCOC(=O)N1CCN(C(=O)Cn2ccc3c(OC)cccc3c2=O)CC1`, the inhibition is 3.2%.

`CCN(CC)c1ccc(C2C(C(=O)OCCOC(C)C)=C(C)NC3=C2C(=O)CCC3)cc1` (stereo unspecified): the inhibition is 6.2%.

In the case of `CC[N+](C)(CC)CC(O)COCC1COc2ccccc2O1` (stereo unspecified), the inhibition is 19.8%.

Turning to `c1cc(Nc2cccc3nccnc23)c2nccnc2c1`, the inhibition is 28.5%.

Consider `c1ccc2c(c1)nc(N1CCN(C3CCCCC3)CC1)c1nnnn12`, for which the inhibition was 4.7%.

Regarding `CCOc1ccccc1NC(=O)CCS(=O)(=O)c1cccc2nonc12`, the inhibition was 0.7%.

In the case of `Cc1cc2cc(CN(CC3CCCO3)C(=S)NCc3ccco3)c(=O)[nH]c2cc1C` (stereo unspecified), the inhibition is 9%.

`C=CCNC(=S)Nc1ccc(Cl)c(S(=O)(=O)N2CCOCC2)c1`: the inhibition was -6.8%.

In the case of `COc1cc2c(cc1OC)C1=C(C#N)CN(C3CCCCC3)CN1CC2`, the inhibition was 27.4%.

`COc1cccc(-c2nc(CS(=O)(=O)CC(=O)Nc3cccc(C)c3C)c(C)o2)c1`: the inhibition is 7.1%.

For the compound `O=C(CCN1CCN(c2ccccc2)CC1)N/N=C/c1ccccc1O`, the inhibition was -8.5%.

In the case of `Cc1c(Br)c(=O)oc2c(Br)c(O)c(O)cc12`, the inhibition was 12.8%.

As to `O=[N+]([O-])c1cc2c(c(CSc3nnnn3-c3ccc(O)cc3)c1)OCOC2`, the inhibition is 26.2%.

Take `O=C(OCC1O[C@@H](OC(=O)c2cc(O)c(O)c(O)c2)[C@@H](OC(=O)c2cc(O)c(O)c(O)c2)[C@@H](OC(=O)c2cc(O)c(O)c(O)c2)[C@@H]1OC(=O)c1cc(O)c(O)c(O)c1)c1cc(O)c(O)c(O)c1` (stereo partly specified): the inhibition was 57.2% (active).

On to `CC(C)c1nc(CN2CCCCC2)cc(=O)[nH]1`, for which the inhibition was 8.6%.

On to `CN1C=C/C(=C\c2cc[n+](C)c3ccccc23)c2ccccc21`, for which the inhibition is 59.2% (active).

As for `CN(C)S(=O)(=O)c1cccc(-c2cn3ccccc3n2)c1`, the inhibition is -3.5%.

`CCOC(=O)c1c(N)sc2c1CCCC2`: the inhibition is 5.6%.

Consider `Nc1nc2c(s1)CCc1c-2cnn1-c1ccccc1`, for which the inhibition was 86.9% (active).

As to `CCN(CC#CCC(O)(c1ccccc1)C1CCCC1)C(C)C` (stereo unspecified), the inhibition is 7.4%.

For the compound `CCOC(=O)c1c(-c2cccs2)csc1N`, the inhibition was 51% (active).

With `CC(=O)C1=C(c2ccccc2)NC(=S)NC1c1ccc(O)c(O)c1` (stereo unspecified), the inhibition was 44.9%.

In the case of `COC(=O)C1=C(C(=O)OC)SC(=C2C(=S)C(C)(C)N(C(=O)C(C)C)c3ccccc32)S1`, the inhibition was 68% (active).

Regarding `Cc1ccnn1CC(=O)N/N=C/c1ccc2c(c1)OCO2`, the inhibition was -2.6%.

On to `Cc1cccc(C)c1NC(=O)C1(N(Cc2ccco2)C(=O)Cn2nnnc2N)CCCCC1`, for which the inhibition is 4.1%.

`CSCC[C@H](NC(=O)c1cc([N+](=O)[O-])ccc1Cl)c1nc2ccccc2[nH]1`: the inhibition was 16.7%.

For the compound `COc1cc(/C=N/N=C(/N)c2nonc2N)cc(Br)c1OCc1cccc(C)c1`, the inhibition was 16.3%.

On to `Cc1ccsc1/C=C1\CCc2ccccc2C1=O`, for which the inhibition is 25.2%.

Regarding `COc1ccc(S(=O)(=O)NN=C2CCCCC2)cc1`, the inhibition is -30.4%.

Consider `CCN=C(NS(=O)(=O)c1ccc(Br)cc1)c1ccc(Cl)cc1`, for which the inhibition is 10.4%.

For `CN=c1scc(C)n1/N=C/c1ccc(O)cc1`, the inhibition was 12.4%.

Take `CN=C(c1ccc(C)cc1)n1c(=S)nc(-c2ccc(C)cc2)n(C)c1=S`: the inhibition was 37.7%.

For `O=C1NC2=C(CCc3ccccc32)C(c2ccccc2)N1` (stereo unspecified), the inhibition was -24.4%.

As to `O=C(Cc1csc(NC(=O)c2ccccc2)n1)NO`, the inhibition was 67.6% (active).

In the case of `CC(C)CC(c1nnnn1CCc1ccccc1)N1CCN(C(=O)c2ccco2)CC1` (stereo unspecified), the inhibition is 7.4%.

On to `C[N+](C)(C)CCCNC(=O)c1ccc(/C=N/O)nc1`, for which the inhibition was 83.5% (active).

Take `Cc1ccc(NCc2ccccc2O)cc1C`: the inhibition was 19.9%.

`C=CCN1C(=O)C(C)(C)Nc2ccccc21`: the inhibition was 6.9%.

As for `O=C(NCC1CCCO1)C1CC1(c1ccccc1)c1ccccc1` (stereo unspecified), the inhibition is 108% (active).

On to `CCOc1ccc(-c2nn[nH]n2)cc1OCC`, for which the inhibition is -5.5%.

Regarding `CCN(C(=O)c1cc2cccc(OC)c2oc1=O)C1CCCCC1`, the inhibition is -7.8%.

As to `COc1cc(CNc2ccc(CNc3ncn[nH]3)cc2)ccc1OCC(=O)NC(C)(C)C`, the inhibition is 0.6%.

For `CN1CCC(N(C)C(=S)Nc2ccc(SC(F)F)cc2)CC1`, the inhibition is -2%.

On to `O=[N+]([O-])c1c(NCCO)cc(N2CCCCC2)c2nonc12`, for which the inhibition was 57.8% (active).

For `O=C(O)C1OC(Oc2c(-c3ccc(O)c(O)c3)oc3cc(O)cc(O)c3c2=O)C(O)C(O)C1O` (stereo unspecified), the inhibition is 23.4%.

Regarding `Cc1cccnc1Nc1nc(-c2ccc(O)c(O)c2)cs1`, the inhibition was 52.3% (active).

Consider `Cc1ccc2nc(C)c(C(=O)N/N=C/c3ccc(C(=O)O)cc3)cc2c1`, for which the inhibition was 13.8%.

For the compound `Cc1cccc(NC(=O)C2CCN(S(=O)(=O)c3c(C)nn(C)c3C)CC2)n1`, the inhibition is 8.4%.

For the compound `c1ccc2c(c1)[nH]c1c(N3CCOCC3)ncnc12`, the inhibition is 7.2%.

For `O=S(=O)(c1ccc(NC(=S)NCc2ccco2)cc1)N1CCCC1`, the inhibition was 8.9%.

Consider `Cc1ccc2c(c1)sc(C)[n+]2CCCS(=O)(=O)[O-]`, for which the inhibition was 9.6%.

Take `COC(=O)c1ccc(C(=O)OC)c(-n2c(=O)c3ccccc3c3ccccc3c2=O)c1`: the inhibition was 80.2% (active).

Turning to `COc1ccc(NS(=O)(=O)c2cccc3nonc23)c(OC)c1`, the inhibition was -1.3%.

Take `CNCc1ccccc1Sc1cc(O)ccc1O`: the inhibition was 19.1%.

Take `Cc1noc(C)c1CSc1nc2cc(S(=O)(=O)N3CCOCC3)ccc2o1`: the inhibition is 53.1% (active).

Regarding `CCOc1ccc(CNc2ccc(CNc3ncn[nH]3)cc2)cc1`, the inhibition was 9.7%.

Regarding `Cc1ccc(S(=O)(=O)Nc2cnc3ccccc3c2)cc1`, the inhibition is 3.8%.

`c1cc2ccc3ccc(CN4CCOCC4)c4ccc(c1)c2c34`: the inhibition was -2.6%.

With `COc1ccccc1/C=C/C(=O)Nc1cccc(S(=O)(=O)NC2=NCCCCC2)c1`, the inhibition is -3.7%.

On to `Cn1cc2cc(NC(N)=S)ccc2n1`, for which the inhibition was 1.7%.

Regarding `N#CC1=C2SCN(Cc3ccco3)CN2C(=O)CC1c1c(F)cccc1Cl` (stereo unspecified), the inhibition is -3.1%.

Turning to `Cc1ccc(/C=C/C(=O)CCC(=O)O)cc1`, the inhibition is -0.7%.

Turning to `COC(=O)C(C(=O)OC)c1ccc(-n2cccc2)cc1`, the inhibition is 11%.

As for `CCOC(=O)C1=C(C)NC2(O)c3ccccc3C(=O)C12O` (stereo unspecified), the inhibition is 12.1%.

Regarding `CCOC(=O)N1CCN(C(=O)CSc2ccc(-c3ccc(OC)cc3)nn2)CC1`, the inhibition was -0.8%.

Take `O=C(CSc1nc2[nH]ncc2c(=O)n1-c1ccccc1)NCc1cccs1`: the inhibition was -10.6%.

Take `Cc1cccc(S(=O)(=O)Nc2cccc3c2C(=O)c2ccccc2-3)c1`: the inhibition is 10.6%.

Consider `COc1ccc(/C(O)=C2\C(=O)C(=O)N(CCN(C)C)C2c2cc(OC)c(OC)c(OC)c2)c(C)c1` (stereo unspecified), for which the inhibition is -21.3%.

For `O=C(CSc1nc2c(sc3ccccc32)c(=O)n1CCO)NCC1CCCO1` (stereo unspecified), the inhibition is 54% (active).

For `COC(=O)[C@@H](N)Cc1ccc(O)cc1`, the inhibition was 2.6%.

Consider `CN(C)C(=S)Nn1c(-c2ccccc2)nc2ccccc2c1=O`, for which the inhibition was 4.8%.

In the case of `Cc1ccc(/C=N/N(C)C2=NS(=O)(=O)c3ccccc32)o1`, the inhibition was 107% (active).

For the compound `S=C(c1ccc(-c2cc(Cl)ccc2Cl)o1)N1CCOCC1`, the inhibition is 11.6%.

Consider `CCSc1nnc2nc(C)cc(C)n12`, for which the inhibition was 7.6%.

Take `COc1ccccc1NC(=S)N(CCc1nc2cc(C)c(C)cc2[nH]1)Cc1cccnc1`: the inhibition was -2%.

Take `CCN1C(=O)C(F)(CC)C(=O)c2ccccc21` (stereo unspecified): the inhibition is 2.2%.

Take `CCOC(=O)C1C(=O)NC(SCC(=O)Nc2nccs2)=C(C#N)C1c1ccccc1OCC` (stereo unspecified): the inhibition was 54.2% (active).

Turning to `O=C(NCCN1CCOCC1)NC1(C(F)(F)F)Oc2ccccc2O1`, the inhibition was 8.2%.

Turning to `Cc1cc(C)cc(-n2c(O)c(C=NC3CCS(=O)(=O)C3)c3ccccc3c2=O)c1` (stereo unspecified), the inhibition was 14.1%.

Turning to `Cc1cc(C)nc(SCc2nnc(SCC(=O)Nc3cc(C(F)(F)F)ccc3Cl)o2)n1`, the inhibition is 3%.

As for `O=C(NC(=S)Nc1cccc2cnccc12)c1ccccc1`, the inhibition is 22.7%.

With `Cc1ccc(C(=O)c2c(C)oc3c2C(=O)C(=O)c2ccccc2-3)cc1`, the inhibition was 73.3% (active).

With `Cc1cccc(/C(N)=N/OC(=O)c2ccc(Br)o2)c1`, the inhibition was 12.6%.

`OCC(CO)(CO)N=Cc1c(O)ccc2ccccc12`: the inhibition is 37.3%.

In the case of `Cn1ccnc1Sc1cc(NCCCO)c([N+](=O)[O-])c2nonc12`, the inhibition is -0.6%.

As to `CCC(Sc1nc2ncnc(N)c2[nH]1)C(=O)O` (stereo unspecified), the inhibition was 64.8% (active).

Regarding `Oc1ccc2ccccc2c1C=Nc1ccc(N2CCOCC2)cc1`, the inhibition is 35.2%.

On to `CC(C)NC(=O)C1CCN(C2CCN(Cc3nc4ccccc4s3)CC2)CC1`, for which the inhibition is 1.6%.
